Data from PubChem BioAssay (NCATS).
Inconclusive results are not listed. Entries that show only a call come without a potency. Activity calls are given as the source filed them. Unless noted, the call rests on the fitted dose curve; in most records, active means well fitted curve in the direction sought with a large enough effect; inconclusive means small, poorly fitted or top-dose-only effect, or another doubt; inactive means no such curve, though single readings can be large; an effect the other way counts as inactive or inconclusive. Bridge positions count the residues as written; N and C are the ends. Square brackets hold non-standard residues; d marks the D form. Peptide text beside a SMILES is read from it. * marks the point of attachment. Octanoyl(6-Me) = CCC(C)CCCCC(=O)*; Dab = NCC[CH](N)C(=O)O

Tests used:
[1] = biological target: Cytochrome P450 3A4 (Homo sapiens) (UniProt P08684); test: qHTS Assay for Inhibitors and Substrates of Cytochrome P450 3A4 (AID 884); conditions: recombinant CYP3A4, Luciferin-PPXE luminescence; series mostly up to 57.1 µM; further: nearly all actives have a fitted effect of over 50% in size; further: potency means the concentration at half of the fitted maximal effect
Outline: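 Luminescent readout of luciferin produced by CYP3A4 (20 nM) dealkylation of Luciferin-PPXE, 25 uM (its KM). NADPH-driven reaction ran 60 min at RT after 10 min compound preincubation; data scaled to 57 uM ketoconazole as 100% inhibition.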

[2] = biological target: Luciferin 4-monooxygenase (Photinus pyralis) (UniProt P08659); test: Biochemical firefly luciferase enzyme assay for NPC (AID 624030);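 further: purified P. pyralis luciferase at 10 nM with luciferin and ATP substrate; nearly all actives have a fitted effect of over 70% in size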; conditions: purified P. pyralis luciferase, luminescence, 5 min; series mostly up to 58.6 µM
Outline: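 Purified P. pyralis luciferase at 10 nM in 50 mM Tris Acetate (final), luminescence read within 5 minutes of enzyme addition to compounds. Activity normalised to PTC124 versus DMSO; concentration-response curves classed by r2, magnitude and activity.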

[3] = biological target: Glutathione peroxidase 1 (Homo sapiens) (UniProt P07203); test: Primary qHTS Assay for Inhibitors of Recombinant Selenoprotein Glutathione Peroxidase 1 (GPX1) (AID 1845191); conditions: recombinant GPX1, GR-coupled NADPH fluorescence, 15 min; series mostly up to 48.8 µM; further: nearly all actives have a fitted effect of over 65% in size; further: potency means the concentration at half of the fitted maximal effect
Outline: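 GR-coupled readout: NADPH consumption tracked by fluorescence, ex 340/em 450 nm, at t=0 and after 15 min at RT. Final mix 10 nM GPX1, 1 mM GSH, 0.5 mM CHP, 0.5 mM NADPH, 100 nM GR, 0.01% BSA, following 30 min enzyme–compound preincubation.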

[4] = biological target: Phospholipid hydroperoxide glutathione peroxidase GPX4 (Homo sapiens) (UniProt P36969); test: Primary qHTS Assay for Inhibitors of Recombinant Selenoprotein Glutathione Peroxidase 4 (GPX4) (AID 1845192); conditions: recombinant GPX4, GR-coupled NADPH fluorescence, 15 min; series mostly up to 50 µM; further: nearly all actives have a fitted effect of over 65% in size; further: potency means the concentration at half of the fitted maximal effect
Outline: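 Steps: GPX4 plus compound, 30 min RT; add GR/GSH/NADPH master mix; start with cumene hydroperoxide; read 340/450 nm fluorescence at 0 and 15 min. Finals were 200 nM GPX4, 1 mM GSH, 0.5 mM CHP, 0.5 mM NADPH, 100 nM GR.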

[5] = qHTS profiling for inhibitors of Plasmodium falciparum proliferation (AID 504749); further: nearly all actives have a fitted effect of over 60% in size; further: potency means the concentration at half of the fitted maximal effect; conditions: P. falciparum in erythrocytes, SYBR Green DNA, 72 h
Outline: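 Each compound contacts P. falciparum-infected red blood cells for 72 h at 37 C; lysis buffer (Tris, EDTA, saponin, Triton X, SYBR Green I) is added and fluorescence measured next morning; values normalized to controls.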

[6] = Cell Viability - BJ (AID 421; calls by dose curve;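 further: potency means the concentration at half of the fitted maximal effect; cells exposed to compound for 40 hours at 37 °C before readout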); conditions: BJ fibroblast viability, qHTS
Outline: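 Cytotoxicity as drop in intracellular ATP (CellTiter-Glo, 20 min RT) after 40 hr compound exposure of BJ fibroblasts at 37 °C. Titrations scaled between DMSO and 100 uM tamoxifen, Hill-fitted for AC50.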

[7] = Cell Viability - MRC5 (AID 434; calls by dose curve;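 further: potency means the concentration at half of the fitted maximal effect; cells exposed to compound for 40 hours at 37 °C; potency reflects cytotoxicity seen as loss of intracellular ATP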); conditions: MRC5 lung fibroblast viability, qHTS
Outline: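 ATP luminescence read-out (CellTiter-Glo, 20 min RT) after 40 hr, 37 °C compound exposure of 1500 MRC5 cells/well. Data normalized to DMSO (basal) and 100 uM tamoxifen (100% inhibition); AC50 from standard Hill equation.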

[8] = Cell Viability - SK-N-SH (AID 435; calls by dose curve; further: potency means the concentration at half of the fitted maximal effect); conditions: SK-N-SH neuroblastoma cell viability qHTS
Outline: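 qHTS cytotoxicity: CellTiter-Glo ATP luminescence after 40 h compound exposure of human neuroblastoma SK-N-SH cells at 37 °C. AC50 derived by Hill-equation fitting, with DMSO as basal and 100 uM tamoxifen as full inhibition.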

[9] = biological target: Mitogen-activated protein kinase 10 (Mus musculus) (UniProt Q61831); test: JNK3 AlphaScreen Assay (AID 530; active means well fitted curve in either direction with a large enough effect, not every such curve was filed as active;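 further: kinase came from lysate of stimulated human HepG2 cells; signal reports phosphorylation of biotinylated GST-cJun 1-79 at Ser73 with 10 µM ATP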); conditions: JNK3 lysate, c-Jun phosphorylation; series mostly up to 57.1 µM
Outline: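 Activity was read by AlphaScreen after JNK3-containing HepG2 lysate (cytokine pre-activated) phosphorylated biotinylated GST-cJun with 10 uM ATP at room temperature. Phospho-Ser73 cJun antibody with Protein-A acceptor beads provided detection.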

[10] = Cell Viability - Mesenchymal (AID 546); conditions: mesenchymal cells viability, qHTS; activity change, negative = cytotoxicity: at 91.7 µM (top of the series);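 further: cells exposed to compound for 40 hours before reading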
Outline: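 Human renal mesenchymal cells (glomerulus-derived), 1000 cells/well, 5 hr 37 °C pre-incubation; compound 40 hr, 37 °C; CellTiter-Glo, 20 min RT; luminescence; AC50 via Hill equation.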

[11] = qHTS Assay for Identification of Small Molecule Inducers of Hypoxia Response (AID 2120; active means well fitted curve in the direction sought with a large enough effect in the signal ratio, with a control signal flat, not every such curve was filed as active; the % refers to the signal ratio); conditions: hypoxia response reporter cells, beta-lactamase ratio readout; series mostly up to 104 µM
Outline: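 Cell-based qHTS for reporter induction: hypoxia response element controlled beta-lactamase in ME-180 cells. Compounds incubated 17 h at 37 degrees C; activity from blue/green (460/530 nm) ratio, inducers ranked by AC50.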

[12] = biological target: Peroxisome proliferator-activated receptor gamma (Homo sapiens) (UniProt P37231); test: qHTS assay for small molecule agonists of peroxisome proliferator-activated receptor gamma signaling (AID 588536; active means well fitted curve in the direction sought with a large enough effect in the signal ratio, with a control signal flat, not every such curve was filed as active; the % refers to the signal ratio); conditions: HEK293 PPARg-UAS-bla, beta-lactamase ratio, 16 h, percent of rosiglitazone response, DMSO as zero; series mostly up to 76.7 µM
Outline: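 This is an agonist-mode beta-lactamase reporter assay in HEK293 PPAR-gamma-UAS-bla cells with 1% charcoal/dextran FBS. Compound titrations ran 16 h at 37 C before CCF4 detection. EC50 and efficacy are Hill fits scaled to 2 uM rosiglitazone (100%) and DMSO basal.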

[13] = biological target: Thyroid hormone receptor beta (Homo sapiens) (UniProt P10828); test: qHTS assay for small molecule agonists of thyroid hormone receptor beta signaling (AID 588545; calls by dose curve); conditions: TR-UAS-bla GripTite HEK 293, beta-lactamase ratio, agonist mode, 18 h, percent of T3 response, DMSO as zero; series mostly up to 76.7 µM
Outline: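 Agonist activity was read as beta-lactamase CCF4 fluorescence (405 ex, 460/530 em), scaled between DMSO (0%) and 10 nM T3 (100%), then Hill-fitted for EC50 and efficacy. HEK 293 TR-UAS-bla cells in 2% charcoal/dextran FBS medium were exposed 18 h at 37 C.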

[14] = qHTS assay for small molecule antagonists of retinoid X receptor alpha signaling (AID 588546); conditions: HEK293T RXRa-UAS-bla, beta-lactamase ratio, antagonist mode; measured here: W530 green channel, cytotoxicity proxy;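 further: cells stimulated with 9-cis-retinoic acid as agonist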
Outline: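 Beta-lactamase reporter inhibition, read as CCF4 fluorescence ratio (ex 405, em 460/530 nm) after 2 h at RT. HEK293T UAS-bla cells, 2500/well, were stimulated with 9-cis-RA at 500 or 100 nM final alongside test compound for 18 h at 37 C.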

[15] = qHTS assay for environmental chemicals that activate the Aryl hydrocarbon Receptor (AhR) signaling pathway (AID 651777); conditions: 1A2-DRE human hepatoma cells, luciferase, 24 h; activation: stronger effect = higher value; further: nearly all actives have a fitted effect of over 15% in size
Outline: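 1A2-DRE human hepatoma reporter line; 1,200 cells/well; cmpd or DMSO 24 h, 37 C/5% CO2; One-Glo 30 min RT; luciferase lum.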

[16] = biological target: Peroxisome proliferator-activated receptor alpha (Homo sapiens) (UniProt Q07869); test: qHTS assay for small molecule agonists of the peroxisome proliferator-activated receptor alpha (PPARalpha) signaling pathway (AID 651778); conditions: PathHunter PPARalpha complementation, chemiluminescence, 6 h; max response: stronger effect = higher value
Outline: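 Enzyme-fragment complementation assay in which ligand-bound PPARalpha translocates and forms an active enzyme that generates chemiluminescence. Cells were plated overnight, exposed to compound for 6 hr at 37 C, and then given detection reagent for 60 min at room temperature.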

[17] = qHTS assay for small molecule agonists of the antioxidant response element (ARE) signaling pathway measured by Nrf2-dependant transcriptional activity (AID 720636; active means well fitted curve in the direction sought with a large enough effect in the repeat runs; an effect the other way counts as inactive or inconclusive;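 further: HepG2 cells with an ARE-driven luciferase reporter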); conditions: ARE-luc HepG2, Nrf2 luciferase reporter, 16 h; series mostly up to 92.4 µM
Outline: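 Cells: ARE-luc HepG2 with Nrf2-responsive luciferase. Medium contained 1% dialyzed FBS. Compound exposure lasted 16 hr at 37 C and 5% CO2, followed by ONE-Glo luciferase detection.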

[18] = qHTS assay for cell viability of HEK293 cells (AID 743288); conditions: ATP luminescence (CellTiter-Glo), 18 h; max response: stronger effect = lower value; further: nearly all actives have a fitted effect of over 50% in size
Outline: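 Readout is luciferase-coupled ATP content (CellTiter-Glo luminescence, 30 min room temperature) as a measure of metabolically competent cells. Parental HEK293 cells were plated 5 h or more before compound addition, then treated 18 h at 37 C.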

[19] = qHTS assay for cell viability of the p53RE-bla HCT-116 cell line (AID 743292); conditions: p53RE-bla HCT-116 viability, ATP luminescence, 16 h; series mostly up to 95 µM; further: nearly all actives have a fitted effect of over 55% in size
Outline: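 HCT-116 p53RE-bla cells seeded 4,000/well; 5 h at 37 C; compound (DMSO) added; 16 h at 37 C; CellTiter-Glo added, 30 min RT; luminescence read.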

[20] = qHTS drug screen for cell cycle checkpoint inhibitors in PARPi-resistant BRCA-mutant ovarian cancer cell lines. (AID 1963452; calls by dose curve; further: potency means the concentration at half of the fitted maximal effect); conditions: PEO1/OlaR viability, CellTiter-Glo luminescence, 96 h; for Z-AUC: stronger effect = lower value
Outline: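 PEO1, PEO4 and PEO1/OlaR ovarian cancer cells, 600 per well, exposed 96 h at 37C to a dilution series. Viability read by CellTiter-Glo luminescence, normalized to DMSO and empty wells; activity summarized as Z-AUC.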

[21] = measured here: PEO1 parental Z-AUC

Chain of Cytochrome P450 3A4 (Homo sapiens) (P08684 whole entry, looked up): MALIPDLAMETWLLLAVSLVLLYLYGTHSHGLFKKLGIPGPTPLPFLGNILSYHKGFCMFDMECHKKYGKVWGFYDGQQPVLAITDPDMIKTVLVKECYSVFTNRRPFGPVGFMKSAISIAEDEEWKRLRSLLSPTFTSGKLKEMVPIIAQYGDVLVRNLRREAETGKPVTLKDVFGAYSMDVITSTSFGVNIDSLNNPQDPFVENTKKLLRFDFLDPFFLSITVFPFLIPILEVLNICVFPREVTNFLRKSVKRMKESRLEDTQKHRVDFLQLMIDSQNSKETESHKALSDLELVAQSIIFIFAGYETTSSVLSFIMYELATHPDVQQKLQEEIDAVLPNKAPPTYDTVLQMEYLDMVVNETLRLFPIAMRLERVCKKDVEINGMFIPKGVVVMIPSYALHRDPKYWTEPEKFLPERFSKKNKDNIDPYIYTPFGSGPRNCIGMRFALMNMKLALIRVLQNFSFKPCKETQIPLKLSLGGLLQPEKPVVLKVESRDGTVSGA
Chain of Luciferin 4-monooxygenase (Photinus pyralis) (P08659 whole entry, looked up): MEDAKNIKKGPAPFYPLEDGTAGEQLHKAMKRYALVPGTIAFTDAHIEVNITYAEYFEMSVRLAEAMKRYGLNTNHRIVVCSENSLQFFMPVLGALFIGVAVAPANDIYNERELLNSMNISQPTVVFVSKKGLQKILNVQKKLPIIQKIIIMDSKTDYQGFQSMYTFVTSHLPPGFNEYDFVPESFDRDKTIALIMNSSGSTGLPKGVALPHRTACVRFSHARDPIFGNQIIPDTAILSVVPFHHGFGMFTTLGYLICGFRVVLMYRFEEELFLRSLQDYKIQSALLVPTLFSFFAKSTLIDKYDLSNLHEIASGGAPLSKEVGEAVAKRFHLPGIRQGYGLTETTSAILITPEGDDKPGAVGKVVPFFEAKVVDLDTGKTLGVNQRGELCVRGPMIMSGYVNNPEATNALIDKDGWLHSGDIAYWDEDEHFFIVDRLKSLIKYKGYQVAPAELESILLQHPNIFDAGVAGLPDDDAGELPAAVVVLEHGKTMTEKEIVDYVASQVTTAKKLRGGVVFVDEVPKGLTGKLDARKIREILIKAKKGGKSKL
Chain of Phospholipid hydroperoxide glutathione peroxidase GPX4 (Homo sapiens) (P36969 whole entry, looked up): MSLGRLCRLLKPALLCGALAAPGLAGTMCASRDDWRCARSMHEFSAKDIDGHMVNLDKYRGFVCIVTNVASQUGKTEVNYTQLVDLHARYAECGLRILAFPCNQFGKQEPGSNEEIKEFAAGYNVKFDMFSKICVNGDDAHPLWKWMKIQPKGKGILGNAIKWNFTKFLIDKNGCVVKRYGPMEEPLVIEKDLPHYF
Chain of Glutathione peroxidase 1 (Homo sapiens) (P07203 whole entry, looked up): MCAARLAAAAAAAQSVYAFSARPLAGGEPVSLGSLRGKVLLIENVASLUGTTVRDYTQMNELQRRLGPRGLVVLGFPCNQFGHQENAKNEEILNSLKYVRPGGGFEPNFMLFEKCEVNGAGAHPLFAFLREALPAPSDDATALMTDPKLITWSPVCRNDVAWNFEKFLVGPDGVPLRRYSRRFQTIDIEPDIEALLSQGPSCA
Chain of Peroxisome proliferator-activated receptor gamma (Homo sapiens) (P37231 whole entry, looked up): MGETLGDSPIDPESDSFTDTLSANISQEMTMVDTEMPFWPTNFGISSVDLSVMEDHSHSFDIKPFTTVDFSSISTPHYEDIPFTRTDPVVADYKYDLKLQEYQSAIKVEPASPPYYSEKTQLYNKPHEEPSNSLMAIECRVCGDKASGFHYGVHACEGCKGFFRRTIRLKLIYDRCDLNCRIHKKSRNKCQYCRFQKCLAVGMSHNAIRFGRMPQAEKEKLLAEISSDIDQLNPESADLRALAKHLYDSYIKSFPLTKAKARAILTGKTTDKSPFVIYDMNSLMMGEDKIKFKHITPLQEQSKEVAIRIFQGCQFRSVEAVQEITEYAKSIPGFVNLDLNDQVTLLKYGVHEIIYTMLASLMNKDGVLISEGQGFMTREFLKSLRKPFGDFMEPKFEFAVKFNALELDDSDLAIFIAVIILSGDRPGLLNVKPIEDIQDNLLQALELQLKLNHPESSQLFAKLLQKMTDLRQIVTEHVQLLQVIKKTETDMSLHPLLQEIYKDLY
Chain of Peroxisome proliferator-activated receptor alpha (Homo sapiens) (Q07869 whole entry, looked up, the tested form may be a part): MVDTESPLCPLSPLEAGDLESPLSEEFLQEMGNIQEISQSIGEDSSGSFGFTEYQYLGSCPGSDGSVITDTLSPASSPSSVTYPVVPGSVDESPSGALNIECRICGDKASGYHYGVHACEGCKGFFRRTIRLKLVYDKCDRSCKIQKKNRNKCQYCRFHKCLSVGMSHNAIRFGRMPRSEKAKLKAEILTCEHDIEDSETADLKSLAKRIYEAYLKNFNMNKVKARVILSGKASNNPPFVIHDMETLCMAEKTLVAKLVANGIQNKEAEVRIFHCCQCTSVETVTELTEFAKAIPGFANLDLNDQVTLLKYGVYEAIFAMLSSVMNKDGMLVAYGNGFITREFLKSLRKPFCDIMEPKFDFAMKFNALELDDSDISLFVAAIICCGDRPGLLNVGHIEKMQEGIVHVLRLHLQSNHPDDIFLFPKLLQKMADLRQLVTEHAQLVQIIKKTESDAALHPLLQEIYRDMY
Chain of Thyroid hormone receptor beta (Homo sapiens) (P10828 whole entry, looked up): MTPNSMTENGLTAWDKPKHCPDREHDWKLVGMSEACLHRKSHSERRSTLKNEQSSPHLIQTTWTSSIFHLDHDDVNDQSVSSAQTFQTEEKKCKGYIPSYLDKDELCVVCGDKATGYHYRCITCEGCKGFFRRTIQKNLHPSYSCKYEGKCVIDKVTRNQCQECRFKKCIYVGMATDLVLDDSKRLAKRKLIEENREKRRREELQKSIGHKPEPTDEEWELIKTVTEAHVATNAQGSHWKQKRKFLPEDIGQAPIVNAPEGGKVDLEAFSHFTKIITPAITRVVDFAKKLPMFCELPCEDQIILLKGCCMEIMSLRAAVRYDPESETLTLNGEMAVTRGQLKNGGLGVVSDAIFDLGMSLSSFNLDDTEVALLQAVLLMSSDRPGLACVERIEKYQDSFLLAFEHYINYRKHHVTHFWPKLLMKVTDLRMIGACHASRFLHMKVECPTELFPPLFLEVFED

## CCC(C)CCCCC(=O)NC(CCN)C(=O)NC(C(=O)NC(CCN)C(=O)NC1CCNC(=O)C(C(C)O)NC(=O)C(CCN)NC(=O)C(CCN)NC(=O)C(CC(C)C)NC(=O)C(Cc2ccccc2)NC(=O)C(CCN)NC1=O)C(C)O (stereo unspecified) ({Octanoyl(6-Me)}-[Dab]T[Dab][Dab][Dab]FL[Dab][Dab]T; lactam 4-C; configuration not given here)
[1]
  Potency: inactive
[2]
  Potency: inactive
[3]
  Potency: inactive
[4]
  Potency: inactive
[5]; at 28.7 µM (top of the series), parasite line B
  activity, negative = inhibition: 12% (inactive)

## CCCCCCCCCCCCCCCC(=O)OCC(O)C1OC(=O)C(O)=C1O (stereo unspecified)
[2]
  Potency: inactive
[3]
  Potency: inactive
[4]
  Potency: 7.08 µM (active)

## c1ccc2scnc2c1
[6]
  Potency: > 92 µM (inactive)
[7]
  Potency: > 92 µM (inactive)
[8]
  Potency: > 92 µM (inactive)
[9]
  Potency: inactive
[10]
  activity change, negative = cytotoxicity: -5.46% (inactive)
[1]
  Potency: inactive
[11]
  outcome: inactive
[12]
  outcome: inactive
[13]
  outcome: inactive
[14]
  max response: -9.8%
[15]
  activation: -0.642% (inactive)
[16]
  max response: -3.74% (inactive)
[17]
  Potency: inactive
[18]
  max response: 11.2% (inactive)
[19]
  Potency: inactive
[3]
  Potency: inactive
[4]
  Potency: inactive

## N=C(N)c1ccc(OCCCOc2ccc(C(=N)N)cc2Br)c(Br)c1
[2]
  Potency: inactive
[3]
  Potency: inactive
[4]
  Potency: inactive

## C/C(O)=C(\C#N)C(=O)Nc1ccc(C(F)(F)F)cc1
[3]
  Potency: inactive
[4]
  Potency: inactive
[20]
  Z-AUC: -1.06 (inactive)
[20]; [21]
  Z-AUC: 0.703
[20]; measured here: PEO4 Z-AUC
  Z-AUC: -0.074

## Nc1nc(-c2ccc(Cl)c(Cl)c2)c(-c2ccncc2)s1
[1]
  Potency: 794 nM (active)
[3]
  Potency: inactive

## CC(C)NC(=O)C1CCC(n2c(NC(=O)c3ccc(F)cc3)nc3ccc(CN4CCC(C(C)(C)O)CC4)cc32)CC1 (stereo unspecified)
[3]
  Potency: inactive
[4]
  Potency: inactive
[20]
  Potency: 8.48 µM (active)
[20]; [21]
  Z-AUC: -1.17
[20]; measured here: PEO4 Z-AUC
  Z-AUC: -1.3

## CC/C=C(\C(=O)N[C@H]1C(=O)N2C(C(=O)OCOC(=O)C(C)(C)C)=C(COC(N)=O)CS[C@H]12)c1csc(N)n1
[2]
  Potency: inactive
[3]
  Potency: 6.26 µM (active)

## CC(C)(CO)C(O)C(=O)NCCCC(=O)O (stereo unspecified)
[2]
  Potency: inactive
[3]
  Potency: inactive
[5]; parasite line A
  Potency: 14.1 nM (active)

## CC(C)(C)NCC(O)COc1ccccc1C1CCCC1 (stereo unspecified)
[4]
  Potency: inactive
